The values below come from PubChem BioAssay (Tox21).

Values without a mark were called inactive. Active and inactive are the calls of the source. Calls come from the whole dose curve; as a rule, active = well fitted curve in the direction sought with a large enough effect in the repeat runs; inconclusive = weak or mixed curves; inactive = flat fitted curve, though single readings scatter.
% is set by controls: 0 for no effect and ±100 for the full control effect.

This assay is described as follows: qHTS assay to test for compound auto fluorescence at 535 nm (green) in HepG2 cell free culture (AID 720686). Particulars: Cell-free medium, green autofluorescence 485/535 nm; series mostly up to 91.3 µM.
`CC(CCl)OC(C)CCl` (configuration not stated): the result was inactive.
The same measure, in the same setting: with `CCCCCCC/C=C/C=O` the entry was “inactive”.
Same read-out and setting: then `Oc1ccc(Oc2ccccc2)cc1`, with “inactive”; and `FC(F)(Cl)C(F)(Cl)Cl`, with “inactive”.
The same measure, in the same setting: with `CCC(C)C1N=C(C)C(C)S1` (configuration not stated) the entry was “inactive”.
On to `O=C(Nc1ccccc1)c1cc([N+](=O)[O-])ccc1Cl`, for which the molecule was classed as inactive.
The same measure, in the same setting: then `O=C(Cl)c1ccc(F)c(Cl)c1`, with “inactive”; and `CC(=O)CC/C=C(\C)CC/C=C(\C)CC/C=C(\C)CCC=C(C)C`, with “inactive”; and `CCOc1ccc2c(c1)C(C)CC(C)(C)N2` (configuration not stated), with “inactive”.
`CCCC1CCOC(C)S1` (configuration not stated): the molecule was called inactive.
Still for that read-out and setting: then `N#Cc1ccc(CC(=O)c2cccc(C(F)(F)F)c2)cc1`, with “inactive”.
Same read-out and setting: then `O=C(OCCCCCOC(=O)c1ccccc1)c1ccccc1`, with “inactive”.
As for `Cc1c(Nc2ncccc2C(=O)O)cccc1C(F)(F)F`, the fluorescence, % of fluorescein control is -0.0657% [at 18.6 µM].
Still for that read-out and setting: with `O=C(O)c1ccc2c(c1)nc(C(=O)NC1CCN(C3CC3)CC1)n2Cc1cc(-c2ccc(Cl)s2)on1` the figure was -0.0042% [at 18.6 µM].
For the molecule `C[C@@H](O)[C@H]1C(=O)N2C(C(=O)O)=C(S[C@@H]3CN[C@H](CNS(N)(=O)=O)C3)[C@H](C)[C@H]12`, the call was inactive.
Still for that read-out and setting: then `CCCCCCOC(=O)c1ccccc1`, with “inactive”; and `CCCCOC(=O)CC#N`, with “inactive”; and `Nc1ccccc1Nc1ccccc1`, with “inactive”.
The same measure, in the same setting: then `Cc1cc(SC2=C(O)C[C@@](CCc3ccc(N)cc3)(C(C)C)OC2=O)c(C(C)(C)C)cc1CO`, with “inactive”; and `O=C(N[C@@H](Cc1ccccc1)[C@@H](O)C(=O)N1C[C@@H](O)[C@@H](O)C1)c1cc2cc(Cl)ccc2[nH]1`, with “inactive”.
For the molecule `COC=O`, the fluorescence, % of fluorescein control was -0.0327% [at 9.17 µM].
Same read-out and setting: then `CCN(CCCCOC(=O)c1ccc(OC)c(OC)c1)C(C)Cc1ccc(OC)cc1` (configuration not stated), with 0.0076% [at 18.6 µM].
For the molecule `COc1cc(CNC(=O)CCCC/C=C/C(C)C)ccc1O`, the outcome was inactive.
On the same count and under the same terms, with `CC/C=C/CCO` the entry was “inactive”.
On the same count and under the same terms, then `C=CC(C)(O)CC/C=C(/C)CCC=C(C)C` (configuration not stated), with “inactive”; and `Clc1ccccc1-c1nc(-c2ccncc2)no1`, with “inactive”; and `C(/C=C/C=C/Nc1ccccc1)=Nc1ccccc1`, with “inactive”.
The same measure, in the same setting: then `O=C(O)c1ccccc1-n1cc(C(=O)O)c(=O)c2cc(Nc3c(F)cc(F)cc3Cl)c(Cl)cc21`, with “inactive”.
With `O=Cc1ccc([N+](=O)[O-])cc1`, the outcome was inactive.
Same read-out and setting: then `CC(C)(Cc1c[nH]c2ccccc12)NCC(O)COc1ccccc1C#N` (configuration not stated), with “inactive”.
As to `CCc1c(C)[nH]c2c1C(=O)C(CN1CCOCC1)CC2` (configuration not stated), the fluorescence, % of fluorescein control is 0.0022% [at 18.6 µM].
Take `CCOc1ccc(NC(C)=O)cc1N`: the result was inactive.
Still for that read-out and setting: with `COc1ccc(C(=O)c2ccc(C)cc2)c(O)c1` the entry was “inactive”.
The same measure, in the same setting: then `C=C(C)C(=O)OCCCCCCCCCCOC(=O)C(=C)C`, with “inactive”; and `CCCCCCCCCCCCCCCCC(=O)O`, with “inactive”.
On the same count and under the same terms, with `CC(=O)c1cccnc1` the entry was “inactive”.
Regarding `CCC[Si](OC)(OC)OC`, the call was inactive.
